Reference: PubChem BioAssay (NCATS)
Active and inactive are the calls of the source. How the calls were made is not given here.

Conditions: Ebola virus entry assay, ratio channel

Structure (SMILES) | AC50 | outcome
O=C(Nc1ccccc1)OCC(CN1CCCCC1)OC(=O)Nc1ccccc1 (centres undefined) | 10 µM (active) | 
C[n+]1cc2c3c(ccc2c2ccc4cc5c(cc4c21)OCO5)OCO3 | 17.8 µM (active) | 
CCC(=O)O[C@]1(C(=O)COC)[C@@H](C)C[C@H]2[C@@H]3CCC4=CC(=O)C=C[C@]4(C)C3(F)[C@@H](O)C[C@@]21C (some centres undefined) | 7.94 µM (active) | 
O=C(Cn1ccnc1[N+](=O)[O-])NCCO |  | inactive
CCN(CCCc1ccccc1)CCCc1ccccc1 | 4.47 µM (active) | 
c1ccc(CNCCNCc2ccccc2)cc1 |  | inactive
NC1(c2ccc(-c3nc4ccn5c(=O)[nH]nc5c4cc3-c3ccccc3)cc2)CCC1 | 2.51 µM (active) | 
Nc1ccc(C(=O)N2CC3CC(CN(Cc4ccccc4)C3)C2)cc1 |  | inactive
CC(=O)OCC(=O)[C@@]12N=C(C)O[C@@H]1C[C@H]1[C@@H]3CCC4=CC(=O)C=C[C@]4(C)[C@H]3[C@@H](O)C[C@@]12C |  | inactive
CCCCCOc1ccccc1/C(=C\SC)n1ccnc1 |  | inactive
NCCc1ccc(O)c(O)c1 |  | inactive
O=c1[nH]c2ccccc2n1CCCN1CCN(C(c2ccccc2)c2ccccc2)CC1 | 3.98 µM (active) | 
CC(=O)OCC(=O)[C@@]1(O)CC[C@H]2[C@@H]3CCC4=CC(=O)C=C[C@]4(C)[C@H]3[C@@H](O)C[C@@]21C |  | inactive
CC(C)(C)c1ccc(C(O)CCCN2CCC(C(O)(c3ccccc3)c3ccccc3)CC2)cc1 (centres undefined) | 0.891 µM (active) | 
O=C(Nc1ccc(S(=O)(=O)N2CCOCC2)cc1)c1cc(Cl)ccc1NS(=O)(=O)c1ccc(Cl)s1 |  | inactive
Nc1c2c(nc3ccccc13)CCCC2O (centres undefined) |  | inactive
c1ccc(-c2ccc(C(c3ccccc3)n3ccnc3)cc2)cc1 (centres undefined) | 14.1 µM (active) | 
CC(C)NCCCC1(C(N)=O)c2ccccc2-c2ccccc21 |  | inactive
C[C@@H]1C[C@H]2[C@@H]3CCC4=CC(=O)C=C[C@]4(C)[C@@]3(F)[C@@H](O)C[C@]2(C)[C@@]1(O)C(=O)COC(=O)c1ccncc1 |  | inactive
Nc1ccc2c(c1)CN1C(=O)c3ccccc3C1=N2 |  | inactive

Structure (SMILES) | AC50 | outcome
COC[C@@H](c1ccc(C(F)(F)F)cc1)N1CCN(C2(C)CCN(C(=O)c3c(C)ncnc3C)CC2)C[C@H]1C | 25.1 µM (active) | 
CCOC(=O)C1(c2ccccc2)CCN(CCc2ccc(N)cc2)CC1 | 20 µM (active) | 
O=C(CS)Nc1ccccc1 |  | inactive
Nc1nc2ccccc2n1Cc1ccc(F)cc1 |  | inactive
CCOC(=O)OC(C)OC(=O)[C@@H]1N2C(=O)[C@@H](NC(=O)[C@H](N)c3ccccc3)[C@H]2SC1(C)C (some centres undefined) |  | inactive
CCOC(=O)COc1ccc2c(C)c(CCN(CC)CC)c(=O)oc2c1Cl | 25.1 µM (active) | 
CN(C(=O)CCCOc1ccc2[nH]c(=O)ccc2c1)C1CCCCC1 |  | inactive
CC[N+](CC)(CC)CCOc1ccc(/C=C/c2ccccc2)cc1 |  | inactive
CCOCCn1c(N2CCCN(C)CC2)nc2ccccc21 |  | inactive
NS(=O)(=O)c1ccc(N2CCCCS2(=O)=O)cc1 |  | inactive
CC/C(=C(/CC)c1ccc(O)cc1)c1ccc(O)cc1 |  | inactive
C[C@H]1O[C@@H](O[C@H]2CC[C@@]3(C)[C@H](CC[C@@H]4[C@@H]3C[C@@H](O)[C@]3(C)[C@@H](C5=CC(=O)OC5)CC[C@]43O)C2)C[C@H](O)[C@@H]1O[C@H]1C[C@H](O)[C@H](O[C@H]2C[C@H](O)[C@H](O[C@@H]3O[C@H](CO)[C@@H](O)[C@H](O)[C@H]3O)[C@@H](C)O2)[C@@H](C)O1 | 0.891 µM (active) | 
Clc1ccc(C(OCCN2CCCCC2)c2ccccc2)cc1 (centres undefined) | 14.1 µM (active) | 
CC1=C(CC(=O)O)c2cc(F)ccc2/C1=C\c1ccc(S(C)(=O)=O)cc1 |  | inactive
CNC[C@H](O)c1ccc(O)c(O)c1 |  | inactive
c1cnc(N2CCN(Cc3ccc4c(c3)OCO4)CC2)nc1 |  | inactive
Cc1nc2ccccc2c(=O)n1-c1ccccc1Cl | 20 µM (active) | 
C[C@@H]1CC[C@H]2[C@@H](C)C(=O)O[C@@H]3O[C@@]4(C)CC[C@@H]1[C@]32OO4 |  | inactive
C=C1c2cccc(O)c2C(O)=C2C(=O)[C@]3(O)C(O)=C(C(N)=O)C(=O)[C@@H](N(C)C)[C@@H]3[C@@H](O)[C@H]12 | 6.31 µM (active) | 
